# Reference: PubChem BioAssay
# Assay: MRP1 drug-resistance reversers in H69AR cells – cell-based, doxorubicin co-treatment, pilot screen (AID 601)
# Conditions: H69AR cells, CellTiter-Glo, 72 h; compound alone cytotoxicity; at 10 µM
row,Structure (SMILES),viability [%]
1,O=S(=O)(Nc1ccc(Cc2ccncc2)cc1)N1CCCC1,92.4
2,CCn1c(=O)cc(OCC(=O)NCCCN2CC(C)CC(C)C2)c2ccccc21 (stereo not given),74.7
3,Nn1c(SCC(=O)Nc2ccc3c(c2)OCO3)nnc1C1CC1,94.2
4,CCOP(=O)(c1ccc(N(C)C)cc1)C(O)c1ccccc1OC (stereo not given),98.7
5,COc1ccc(C(=O)N2CCSC2=S)cc1OC,82.1
6,O=c1c2nnn(Cc3ccccc3)c2ncn1-c1ccccc1,108
7,CCOc1ccc(NC(=O)CN(C)S(=O)(=O)c2cccs2)cc1,93.9
8,O=c1[nH]c(SCc2cc(=O)n3ccccc3n2)nc2c1CCC2,85.2
9,Cc1ccc(O)c(NC(=O)COc2cc(C)ccc2C)c1,89.4
10,N#Cc1cc2sc3nnc(-c4ccncc4)n3c2cc1C#N,32.3
11,CCOc1cc(C2c3c(n[nH]c3C)C(=O)N2c2ccc(Br)cc2)ccc1O (stereo not given),72.9
12,Cc1cc(NC(=O)CSc2ccc(Cl)cc2)no1,61
13,CC(C)[C@H](NC(=O)NC1CCCC1)C(=O)O,104
14,CCOC(=O)c1[nH]c2ccc(OC)cc2c1NC(=O)CCN1CCC(C)CC1,96.8
15,CCc1nc(C)c(-c2ccccc2)c(=O)[nH]1,113
16,CN(C)c1ccc(NC(=O)CSCc2nc3c(nnn3Cc3ccc(F)cc3)c(=O)[nH]2)cc1,94
17,COc1ccc(C2CC(=O)c3cnc(NC(=O)c4ccccc4OC)nc3C2)c(OC)c1 (stereo not given),87
18,Cc1cnc(NC(=O)CSc2nc3ccccc3c(=O)[nH]2)s1,93.3
19,CCCOc1ccc(OCCSc2ncccn2)cc1,102
20,Cc1nnc(C)c2c(C)n(-c3ccc(Br)cc3)c(C)c12,104
